# Laboratory results published in PubChem BioAssay (NCATS).
# Results filed as inconclusive are left out. A call without a number means that no potency is given here. Unmarked numbers belong to inactive results. Calls of active or inactive are those of the source. Calls follow the shape of the dose curve; as a rule, active = well fitted curve in the direction sought with a large enough effect; inconclusive = small, poorly fitted or top-dose-only effect, or another doubt; inactive = no such curve, though single readings can be large; an effect the other way counts as inactive or inconclusive.
# Key:
# C33A = experiment: Primary qHTS to identify gynecologic anti-cancer compounds using libraries of approved drugs and bioactive compounds (AID 1345084); details: Gynecologic cancer cell panel viability, ATPlite luminescence, 48 h; series mostly up to 57.5 µM; also: nearly all actives have a fitted effect of over 55% in size
# Outline: (§1)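 ATP-based viability (ATPlite), 1,000 cells/well, 16 h pre-incubation, 48 h compound at 37 C, 5% CO2, 15 min RT before read.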
# CASKI = experiment: as above; details: Gynecologic cancer cell panel viability, ATPlite luminescence, 48 h; series mostly up to 57.5 µM
# Outline: as §1
# Es-2 = experiment: as above; details: Gynecologic cancer cell panel viability, ATPlite luminescence, 48 h; series mostly up to 57.5 µM
# Outline: as §1
# HeLa = experiment: as above; details: Gynecologic cancer cell panel viability, ATPlite luminescence, 48 h; series mostly up to 57.5 µM
# Outline: as §1
# Hek293T = experiment: as above; details: Gynecologic cancer cell panel viability, ATPlite luminescence, 48 h, control line for the selectivity index; series mostly up to 57.5 µM
# Outline: as §1
# JEG-3 = experiment: as above; details: Gynecologic cancer cell panel viability, ATPlite luminescence, 48 h; series mostly up to 57.5 µM
# Outline: as §1
# OV90 = experiment: as above; details: Gynecologic cancer cell panel viability, ATPlite luminescence, 48 h; series mostly up to 57.5 µM
# Outline: as §1
# PA-1 = experiment: as above; details: Gynecologic cancer cell panel viability, ATPlite luminescence, 48 h; series mostly up to 57.5 µM
# Outline: as §1
# SKOV3 = experiment: as above; details: Gynecologic cancer cell panel viability, ATPlite luminescence, 48 h; series mostly up to 57.5 µM
# Outline: as §1
# Tov112D = experiment: as above; details: Gynecologic cancer cell panel viability, ATPlite luminescence, 48 h; series mostly up to 57.5 µM
# Outline: as §1
# [1] = Drug repurposing screens with cells derived from glioblastoma tumor samples (AID 1345199); details: GBM patient neurospheres viability, ATP luminescence, 48 h; also: nearly all actives have a fitted effect of over 40% in size
# Outline: (§2)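 Primary testing used CD133+ neurospheres from four GBM patients, seven concentrations, 48 h exposure and ATP-based viability; confirmation added three slower-growing patient lines.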
# astro = experiment: as above; details: viability, ATP luminescence, 48 h; series mostly up to 45.9 µM
# Outline: as §2
# Tov-21-G = experiment: Primary qHTS to identify gynecologic anti-cancer compounds using libraries of approved drugs and bioactive compounds (AID 1345084); details: Gynecologic cancer cell panel viability, ATPlite luminescence, 48 h; series mostly up to 57.5 µM; also: nearly all actives have a fitted effect of over 55% in size
# Outline: as §1
# [2] = qHTS assay to identify inhibitors of the type 1 interferon - major histocompatibility complex class I in skeletal muscle: Counter screen cell viability and HiBit confirmation (AID 1347412); details: iHSKM muscle cells + IFN-b, HiBiT or CellTiter-Glo, 24 h; for activity change, negative = inhibition: at 45.9 µM (top of the series); as to all read-outs here: nearly all actives have a fitted effect of over 60% in size
# Outline: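 Luminescence read-out: Nano-Glo HiBiT lytic signal from C-terminally HiBiT-tagged HLA-B in CRISPR-edited human myoblasts, plus CellTiter Glo ATP as viability counter screen. IFN-beta 4.0 ng/ml; 24 hrs treatment at 37 C, 5% CO2.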
# CAOV3 = experiment: Primary qHTS to identify gynecologic anti-cancer compounds using libraries of approved drugs and bioactive compounds (AID 1345084); details: Gynecologic cancer cell panel viability, ATPlite luminescence, 48 h; series mostly up to 57.5 µM; also: nearly all actives have a fitted effect of over 55% in size
# Outline: as §1
# [3] = at 46.1 µM (top of the series), tumour line C
# [4] = at 45.9 µM (top of the series), tumour line B
# [5] = at 45.9 µM (top of the series), tumour line D
# [6] = at 46 µM (top of the series), tumour line A
# Potency is read from the fitted curve at half-maximal effect.
structure (smiles),measurement,setting,value
COc1cc2ncnc(Nc3ccc(F)c(Cl)c3)c2cc1OCCCN1CCOCC1,Potency,C33A,inactive
same,Potency,CASKI,inactive
same,Potency,Es-2,inactive
same,Potency,HeLa,inactive
same,Potency,Hek293T,inactive
same,Potency,JEG-3,inactive
same,Potency,OV90,inactive
same,Potency,PA-1,inactive
same,Potency,SKOV3,10 µM (active)
same,Potency,Tov112D,inactive
same,"activity, negative = cell killing",[1]; [3],-12.4%
same,Potency,[1]; tumour line A,5.62 µM (active)
same,Potency,[1]; tumour line B,17.8 µM (active)
same,Potency,[1]; tumour line D,8.91 µM (active)
same,Potency,astro,20 µM (active)
CC(C)NCC(O)COc1cccc2[nH]ccc12 (stereo not given),Potency,C33A,inactive
same,Potency,CASKI,inactive
same,Potency,Es-2,inactive
same,Potency,HeLa,inactive
same,Potency,Hek293T,inactive
same,Potency,JEG-3,inactive
same,Potency,OV90,inactive
same,Potency,PA-1,inactive
same,Potency,SKOV3,inactive
same,Potency,Tov-21-G,inactive
same,Potency,Tov112D,inactive
same,"activity, negative = cell killing",[1]; [4],-5.39%
same,"activity, negative = cell killing",[1]; [5],-14.8%
same,"activity, negative = cell killing",[1]; [6],-24.6%
same,"activity, negative = cell killing",[1]; [3],1.52%
same,Potency,astro,inactive
C[N+](C)(C)CCCCCC[N+](C)(C)C,Potency,C33A,inactive
same,Potency,CASKI,inactive
same,Potency,Es-2,inactive
same,Potency,HeLa,inactive
same,Potency,Hek293T,inactive
same,Potency,JEG-3,inactive
same,Potency,OV90,inactive
same,Potency,PA-1,inactive
same,Potency,SKOV3,inactive
same,Potency,Tov-21-G,inactive
same,Potency,Tov112D,inactive
same,"activity, negative = cell killing",[1]; [4],-9.48%
same,"activity, negative = cell killing",[1]; [5],-17.5%
same,"activity, negative = cell killing",[1]; [6],-4.52%
same,"activity, negative = cell killing",[1]; [3],8.25%
same,Potency,astro,inactive
CCn1c(C(=O)N(C2CC2)C2CC2)cc2c3c(ncn3C)c(Nc3cc(C)n(C)n3)nc21,Potency,C33A,inactive
same,Potency,CASKI,inactive
same,Potency,Es-2,inactive
same,Potency,HeLa,inactive
same,Potency,Hek293T,inactive
same,Potency,JEG-3,inactive
same,Potency,OV90,inactive
same,Potency,PA-1,inactive
same,Potency,SKOV3,inactive
same,Potency,Tov-21-G,inactive
same,Potency,Tov112D,inactive
NC(N)=Nc1nc(CSCC/C(N)=N/S(N)(=O)=O)cs1,Potency,C33A,inactive
same,Potency,CASKI,inactive
same,Potency,Es-2,inactive
same,Potency,HeLa,inactive
same,Potency,Hek293T,inactive
same,Potency,JEG-3,inactive
same,Potency,OV90,inactive
same,Potency,PA-1,inactive
same,Potency,SKOV3,inactive
same,Potency,Tov-21-G,inactive
same,Potency,Tov112D,inactive
same,"activity, negative = cell killing",[1]; [4],-1.53%
same,"activity, negative = cell killing",[1]; [5],-7.06%
same,"activity, negative = cell killing",[1]; [6],-13.8%
same,"activity, negative = cell killing",[1]; [3],-8.17%
same,Potency,astro,inactive
CN(C)c1cc(NC(=O)CNC(C)(C)C)c(O)c2c1C[C@@H]1C[C@H]3[C@H](N(C)C)C(=O)C(C(N)=O)=C(O)[C@@]3(O)C(=O)C1=C2O,Potency,C33A,inactive
same,Potency,CASKI,inactive
same,Potency,Es-2,inactive
same,Potency,HeLa,inactive
same,Potency,Hek293T,inactive
same,Potency,JEG-3,inactive
same,Potency,OV90,inactive
same,Potency,PA-1,inactive
same,Potency,SKOV3,inactive
same,Potency,Tov-21-G,inactive
same,Potency,Tov112D,inactive
same,"activity, negative = cell killing",[1]; [4],8.46%
same,"activity, negative = cell killing",[1]; [5],6.87%
same,"activity, negative = cell killing",[1]; [6],-27.8%
same,"activity, negative = cell killing",[1]; [3],0.651%
same,Potency,astro,inactive
CC(C)C(=O)Nc1ncc(-c2cc(C(F)F)nn2-c2c(Cl)cccc2Cl)s1,Potency,C33A,inactive
same,Potency,CASKI,inactive
same,Potency,Es-2,inactive
same,Potency,Hek293T,inactive
same,Potency,JEG-3,inactive
same,Potency,OV90,inactive
same,Potency,SKOV3,inactive
CN(C)C1CCN(C(=O)c2ccc(NC(=O)Nc3nc(N4CCOCC4)nc(N4CCOCC4)n3)cc2)CC1,Potency,C33A,0.178 µM (active)
same,Potency,CASKI,0.141 µM (active)
same,Potency,Es-2,0.794 µM (active)
same,Potency,HeLa,0.794 µM (active)
same,Potency,Hek293T,0.891 µM (active)
same,Potency,OV90,0.141 µM (active)
same,Potency,SKOV3,0.1 µM (active)
NC(=O)c1ccc2nc(-c3ccc(Oc4ccc(Cl)cc4)cc3)[nH]c2c1,Potency,CASKI,inactive
same,Potency,Hek293T,inactive
same,Potency,JEG-3,inactive
same,Potency,PA-1,15.8 µM (active)
same,Potency,Tov112D,inactive
COc1cc2nc(-c3ccc(N4CCN(C)CC4)cc3)nc(NCCN3CCOCC3)c2cc1OC,Potency,C33A,inactive
same,Potency,Es-2,inactive
same,Potency,HeLa,inactive
same,Potency,Hek293T,inactive
same,Potency,JEG-3,inactive
same,Potency,PA-1,15.8 µM (active)
same,Potency,Tov112D,inactive
CNC1CCC(N(Cc2cccc(-c3ccncc3)c2)C(=O)c2sc3c(F)ccc(F)c3c2Cl)CC1 (stereo not given),Potency,C33A,inactive
same,Potency,CASKI,inactive
same,Potency,HeLa,inactive
same,Potency,JEG-3,inactive
same,Potency,SKOV3,inactive
same,Potency,Tov112D,inactive
same,"activity change, negative = inhibition",[2]; HiBiT,-27.3%
CCOc1ccc(Nc2nc(-c3c(C)nc4ccccn34)cs2)cc1,Potency,C33A,0.355 µM (active)
same,Potency,Es-2,0.316 µM (active)
same,Potency,HeLa,0.178 µM (active)
same,Potency,OV90,1.41 µM (active)
same,Potency,Tov-21-G,0.316 µM (active)
same,Potency,Tov112D,0.158 µM (active)
CC(=O)N(C)C1(c2ccccc2)CCN(CCC[C@]2(c3ccc(Cl)c(Cl)c3)CCCN(C(=O)c3ccccc3)C2)CC1,Potency,CASKI,22.4 µM (active)
same,Potency,SKOV3,22.4 µM (active)
CN1CCN(CCOc2cc(OC3CCOCC3)c3c(Nc4c(Cl)ccc5c4OCO5)ncnc3c2)CC1,Potency,Es-2,inactive
same,Potency,HeLa,inactive
same,Potency,Hek293T,inactive
same,Potency,JEG-3,inactive
same,Potency,SKOV3,3.55 µM (active)
same,Potency,Tov-21-G,2.24 µM (active)
same,Potency,Tov112D,inactive
CC/C(=C(\c1ccccc1)c1ccc(OCCN(C)C)cc1)c1ccccc1,Potency,C33A,inactive
same,Potency,CASKI,inactive
same,Potency,Es-2,inactive
same,Potency,HeLa,inactive
same,Potency,Hek293T,inactive
same,Potency,JEG-3,inactive
same,Potency,Tov-21-G,inactive
same,Potency,Tov112D,inactive
same,Potency,astro,25.1 µM (active)
Cc1ccn(-c2ccc(-c3ncco3)cc2)c(=O)c1-c1ccc2nc(N)ncc2c1,Potency,CAOV3,inactive
same,Potency,HeLa,inactive
same,Potency,Hek293T,inactive
same,Potency,JEG-3,inactive
same,Potency,OV90,inactive
same,Potency,PA-1,11.2 µM (active)
same,Potency,SKOV3,3.55 µM (active)
same,Potency,Tov-21-G,11.2 µM (active)
same,Potency,Tov112D,inactive
Cc1ccc(Nc2cc(-c3cccc(N4C(=O)c5ccccc5C4=O)c3)ncn2)cc1NS(C)(=O)=O,Potency,C33A,inactive
same,Potency,CASKI,inactive
same,Potency,Es-2,inactive
same,Potency,HeLa,inactive
same,Potency,OV90,inactive
same,Potency,SKOV3,inactive
same,Potency,Tov-21-G,inactive
same,Potency,Tov112D,inactive
CC1(C)CCC(CN2CCN(c3ccc(C(=O)NS(=O)(=O)c4ccc(NCC5CCOCC5)c([N+](=O)[O-])c4)c(Oc4cnc5[nH]ccc5c4)c3)CC2)=C(c2ccc(Cl)cc2)C1,Potency,C33A,inactive
same,Potency,CASKI,inactive
same,Potency,Es-2,inactive
same,Potency,HeLa,inactive
same,Potency,Hek293T,inactive
same,Potency,OV90,inactive
same,Potency,PA-1,inactive
same,Potency,SKOV3,inactive
same,Potency,Tov-21-G,inactive
same,Potency,Tov112D,inactive
O=C(O)c1ccccc1C(=O)Nc1ccc(-c2ccccc2)cc1,Potency,C33A,inactive
same,Potency,SKOV3,25.1 µM (active)
same,Potency,[2]; HiBiT,14 µM (active)
same,"activity change, negative = inhibition",[2]; Viability,-4.23%
Cc1nc(N)sc1-c1ccnc(Nc2ccc(N3CCOCC3)cc2)n1,Potency,Es-2,10 µM (active)
same,Potency,HeLa,2.51 µM (active)
same,Potency,OV90,15.8 µM (active)
same,Potency,PA-1,8.91 µM (active)
same,Potency,SKOV3,8.91 µM (active)
same,Potency,Tov-21-G,14.1 µM (active)
same,Potency,Tov112D,12.6 µM (active)
same,Potency,[2]; HiBiT,5.57 µM (active)
COCCOc1nc(-c2ccc(Cl)c(Cl)c2)n(-c2ccc(NC(=O)CCl)cc2)n1,Potency,C33A,20 µM (active)
same,Potency,Es-2,11.2 µM (active)
same,Potency,HeLa,inactive
same,Potency,OV90,inactive
same,Potency,Tov-21-G,5.62 µM (active)
same,Potency,[2]; HiBiT,3.52 µM (active)
same,Potency,[2]; Viability,7.87 µM (active)
CN(C[C@@H]1COCCO1)S(=O)(=O)Nc1ccc2ccc3ncc(-c4cnn(C)c4)cc3c(=O)c2c1,Potency,CASKI,inactive
same,Potency,Es-2,inactive
same,Potency,HeLa,12.6 µM (active)
same,Potency,Hek293T,inactive
same,Potency,JEG-3,inactive
same,Potency,OV90,inactive
same,Potency,Tov-21-G,20 µM (active)
